# High-throughput results as filed in PubChem.
# Sampled rows, rich in hits. Any-hit rate of the full collection: about 10%.
# 3T3 cytotox = kills NIH 3T3 cells | 4.3% of 94,000 active | Potency, µM (series often up to 96.7 µM), for the others: top-dose activity change, negative = cytotoxicity, most hits filed as inhibitors | NIH 3T3 viability, CellTiter-Glo ATP luminescence, 48-72 h; further: on the % scale 0 is the no-effect control and ±100 the full control effect; nearly all actives have a fitted effect of over 55% in size
#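 NIH 3T3 cells at 400 cells/well received 23 nL of compound by pintool and were incubated 48 or 72 h at 37 °C. Viability was read as ATP-coupled CellTiter-Glo luminescence.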
# NPR1 antag = antagonists of human natriuretic peptide receptor Npr1 | P16066 | HEK293 hNpr1 GloSensor cGMP, ANP-stimulated luminescence | Potency, µM (top dose mostly 46.3 µM), without a hit: top-dose activity change, negative = inhibition, hits mostly inhibitors | 1.6% of 76,000 active; calls by dose curve; further: on the % scale 0 is the no-effect control and ±100 the full control effect; nearly all actives have a fitted effect of over 60% in size
#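 Compound pre-incubated 30 min at room temperature on GloSensor-loaded HEK293 cells stably carrying hNpr1 and the pGS-40F cGMP biosensor. Stimulation uses hNppA at 0.1 nM final; luminescence is taken at baseline and 20 min post-agonist.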
# FLuc inh-1 = inhibitors of firefly (Photinus pyralis) luciferase; P08659; purified P. pyralis luciferase, luminescence, biochemical; Potency, µM (highest dose often 115 µM), hits mostly inhibitors; 2.5% of 76,000 active; further: on the % scale 0 is the no-effect control and ±100 the full control effect; nearly all actives have a fitted effect of over 65% in size
#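 Cell-free enzyme assay, 10nM P. pyralis luciferase, luciferin and ATP each at 10uM. Inhibition profiled over a 6-point titration, read as luminescence.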
# HEK293 tox = HEK 293 cell cytotoxicity | HEK 293 viability, ATP luminescence (CellTiter-Glo), 48-72 h | Potency, µM (highest dose often 115 µM), without a hit: top-dose activity change, negative = cytotoxicity, actives largely listed as inhibitors | 6.6% of 94,000 active; further: on the % scale 0 is the no-effect control and ±100 the full control effect; nearly all actives have a fitted effect of over 60% in size
#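 Viability of HEK 293 cells, plated at 250 cells/well, was judged by cellular ATP after compound treatment for 48 or 72 hr. Luminescence was imaged 10 min after CellTiter-Glo addition at room temperature.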
# GPT2 inh = GPT2 alanine aminotransferase inhibition | Q8TD30 | Recombinant GPT2, coupled pyruvate oxidase/HRP Amplex Red fluorescence | Potency, µM (doses to about 57.7 µM), without a hit: top-dose activity change, negative = inhibition, hits mostly inhibitors | 0.25% of 100,000 active | AID 1671188; further: on the % scale 0 is the no-effect control and ±100 the full control effect; nearly all actives have a fitted effect of over 60% in size
# Target sequence (Q8TD30 whole entry, looked up): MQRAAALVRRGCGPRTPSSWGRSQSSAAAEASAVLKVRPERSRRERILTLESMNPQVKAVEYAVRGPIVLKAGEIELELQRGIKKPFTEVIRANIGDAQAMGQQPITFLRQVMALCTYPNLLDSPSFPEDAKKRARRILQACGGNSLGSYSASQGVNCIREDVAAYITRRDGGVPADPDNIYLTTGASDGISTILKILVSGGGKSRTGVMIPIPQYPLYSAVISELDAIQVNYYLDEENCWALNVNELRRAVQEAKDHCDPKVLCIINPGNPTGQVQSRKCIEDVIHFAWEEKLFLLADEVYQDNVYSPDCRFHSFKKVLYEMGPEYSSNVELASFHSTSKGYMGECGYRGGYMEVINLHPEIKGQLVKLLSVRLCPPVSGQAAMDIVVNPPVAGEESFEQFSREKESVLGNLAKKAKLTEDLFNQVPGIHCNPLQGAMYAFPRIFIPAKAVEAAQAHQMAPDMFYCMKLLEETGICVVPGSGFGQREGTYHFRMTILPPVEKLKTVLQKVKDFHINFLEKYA
#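 Inhibition is scored from Amplex Red fluorescence generated when pyruvate oxidase and HRP act on pyruvate released by GPT2. Reactions contain 10ng/uL enzyme, 250uM a-KG and 2mM L-alanine and run 30 min at room temperature.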
# FLuc SDR -ATP = firefly luciferase binding stabilization, ATP absent; shares compounds with FLuc inh-1; Purified FLuc-C-HiBiT, Nano-Glo HiBiT luminescence, no ATP; Potency, µM (top dose mostly 32.7 µM), for inactives: top-dose activation (signal gain), usual class: activators; 7.8% of 1,300 active; AID 1963318; further: nearly all actives have a fitted effect of over 55% in size
# FLuc SDR ATP = firefly luciferase binding stabilization, ATP added | 8.7% of 1,300 active | shares compounds with FLuc inh-1 | Potency, µM (series often up to 32.7 µM), for inactives: at the highest dose activation (gain of signal), usual class: activators | purified FLuc-C-HiBiT + ATP, HiBiT complementation luminescence;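 further: signal reports ligand binding via conformational change of the enzyme rather than luciferase catalysis; % of control where 0% means no effect; nearly all actives have a fitted effect of over 55% in size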
# FLuc inh-2 = inhibitors of firefly luciferase enzymatic activity | Potency, µM (titrated, usually from 32.7 µM), inactives show top-dose activity change, negative = inhibition, hits mostly inhibitors | shares compounds with FLuc inh-1 | AID 1963320 | 42% of 1,300 active | purified FLuc-C-HiBiT enzyme, luciferin luminescence; further: on the % scale 0 is the no-effect control and ±100 the full control effect; nearly all actives have a fitted effect of over 70% in size
# NPR1 antag cnf = confirmation of human Npr1 natriuretic peptide receptor antagonists; 76% of 1,400 active; HEK293 hNpr1 cGMP GloSensor luminescence, ANP-stimulated; Potency, µM (series often up to 57.6 µM), for the others: top-dose activity change, negative = inhibition, actives largely listed as inhibitors; shares compounds with NPR1 antag; calls by dose curve; further: nearly all actives have a fitted effect of over 70% in size
# Npr2 selectivity = selectivity test of Npr1 antagonists against human Npr2. HEK293 hNpr2 GloSensor cGMP luminescence, CNP-stimulated. AID 1347046. shares compounds with NPR1 antag. 67% of 1,400 active. Potency, µM (highest dose often 57.6 µM), inactives show top-dose activity change, negative = inhibition, hits mostly inhibitors; calls by dose curve; further: nearly all actives have a fitted effect of over 70% in size
# FLuc counter = FLuc enzyme inhibition, Npr1 counter-screen. shares compounds with NPR1 antag. purified FLuc enzyme, luminescence, Km substrate. Potency, µM (doses to about 57.6 µM), without a hit: at the highest dose activity change, negative = inhibition, usual class: inhibitors. 0.7% of 1,400 active. AID 1347047; further: 0% is about no effect
# GloSensor cGMP = reduces cGMP signal in GloSensor control cells; shares compounds with NPR1 antag; Potency, µM (series often up to 57.6 µM), without a hit: at the highest dose activity change, negative = inhibition, actives largely listed as inhibitors; AID 1347051; HEK293 GloSensor cGMP, SNP-stimulated, luminescence; 69% of 1,400 active; calls by dose curve; further: on the % scale 0 is the no-effect control and ±100 the full control effect; nearly all actives have a fitted effect of over 70% in size
# Starred values were filed as active, the others as inactive; i = inactive; ? = inconclusive; · = no result shown; [ ] = dose if it differs, or a comment. Unless noted, the call rests on the fitted dose curve; in most records, active means well fitted curve in the direction sought with a large enough effect; inconclusive means small, poorly fitted or top-dose-only effect, or another doubt; inactive means no such curve, though single readings can be large; an effect the other way counts as inactive or inconclusive. Potency means the concentration at half of the fitted maximal effect.
SMILES,3T3 cytotox,NPR1 antag,FLuc inh-1,HEK293 tox,GPT2 inh,NPR1 antag cnf,Npr2 selectivity,FLuc counter,GloSensor cGMP,others
CC(C)c1cccc(NC(=O)C2CCN(C(=O)c3ncn4c3COC(c3ccc(F)cc3)C4)CC2)c1 (centres undefined),-16.5%,11.2µM*,i,?,-7.3%,?,?,-2.6%,?,
COc1cccc(CC(=O)N2CCN(C(=O)c3nnn4c3COC(c3ccc(Cl)cc3)C4)CC2)c1 (centres undefined),-41.5%,11.2µM*,i,-32.5%,i,24.3µM*,24.3µM*,2.9%,21.7µM*,
CC(C)(C)c1ccc(C(=O)N2CCC(c3n[nH]c(=O)n3Cc3ccc(F)cc3)CC2)cc1,?,11.2µM*,i,?,i,24.3µM*,21.7µM*,1.8%,21.7µM*,
Cn1cc(CN2CCc3nc(C(=O)Nc4ccccc4)oc3CC2)cn1,·,·,·,·,·,·,·,·,·,FLuc SDR -ATP=23.1%[49.3 µM];FLuc SDR ATP=17.0%[49.3 µM];FLuc inh-2=?
O=C(NCc1cccc(F)c1)c1csc(N2CCN(c3ccc(Cl)cc3)CC2)n1,-19.3%,12.6µM*,i,?,-17.5%,24.3µM*,24.3µM*,0.0%,21.7µM*,
COc1ccc(-c2nc3ccccc3o2)cc1NC(=O)c1cccnc1,·,·,·,·,·,·,·,·,·,FLuc SDR -ATP=17.8%;FLuc SDR ATP=11.0%;FLuc inh-2=?
COc1ccc(N2CCN(C(=O)Nc3nc(C)ns3)CC2(C)C)cc1,?,7.94µM*,i,10µM*,i,12.2µM*,15.3µM*,2.8%,8.62µM*,
CC(C)n1cnnc1CN(C)c1nc(N)nc2nc[nH]c12,1.0%,2.3%,i,-7.1%,-6.6%,·,·,·,·,FLuc SDR -ATP=15.1%;FLuc SDR ATP=8.0%;FLuc inh-2=-2.8%
O=C(NCCOc1ccccc1)c1cnc2n1CCN(Cc1c[nH]c3ccccc13)CC2,?,?,i,100µM*,-7.2%[88.5 µM],31.4µM*,?,3.6%[86.2 µM],35.3µM*,
CC1CCc2nc3ncn(Cc4ccc(Cl)cc4)c(=O)c3cc2C1 (centres undefined),·,·,·,·,·,·,·,·,·,FLuc SDR -ATP=16.2%;FLuc SDR ATP=12.7%;FLuc inh-2=-8.5%
O=S(=O)(c1ccc(Cl)cc1)N1CCOC[C@H](Oc2ccc(C(F)(F)F)cc2)C1,?,-23.7%,i,?,0.8%,?,?,3.8%,?,
Cc1noc(C)c1-c1cc2cc(C(C)C)oc2c(-c2ccc(CO)cc2)n1,?,-7.4%[70.6 µM],i,?,-23.1%[88.5 µM],·,·,·,·,
CNC(=O)N1CCC(C2CCN(C3CCN(CCc4ccccc4)CC3)C2)CC1 (centres undefined),?,13.9%,i,?,-18.6%,·,·,·,·,
COc1ccc(C(=O)Nc2cc(-c3nc4ccccc4s3)ccc2OC)cc1,·,·,·,·,·,·,·,·,·,FLuc SDR -ATP=12.8%;FLuc SDR ATP=10.5%;FLuc inh-2=?
O=C(NC1CC1)[C@@H]1CCCN1c1nccc(Nc2ccccc2Cl)n1,-6.0%,·,·,?,i,·,·,·,·,
CCS(=O)(=O)c1ccc2oc([C@H]3CCN(Cc4cccc(Cl)c4)C3)nc2c1,?,?,i,44.7µM*,i,35.3µM*,35.3µM*,-4.5%[86.2 µM],?,
CN(Cc1cccnc1)c1ccc2ncc(Nc3ccc(C(F)(F)F)cc3)n2n1,?,25.1µM*,i,44.7µM*,-8.7%[88.5 µM],22.2µM*,31.4µM*,2.3%[86.2 µM],22.2µM*,
COc1cc(NC(=O)Nc2cccc(-c3ccc(N4CCOCC4)nn3)c2)cc(OC)c1,31.6µM*,?,0.708µM*,?,i,·,·,·,·,FLuc SDR -ATP=?;FLuc SDR ATP=?;FLuc inh-2=1.76µM*
O=C(COc1ccc(Cl)cc1)Nc1ccc(O)c(-c2nc3ccccc3s2)c1,·,·,·,·,·,·,·,·,·,FLuc SDR -ATP=13.1%;FLuc SDR ATP=9.3%;FLuc inh-2=3.3%
O=C(Nc1ccc(Cl)cc1)c1nc2c(o1)CCN(Cc1ccc3cn[nH]c3c1)CC2,?,0.562µM*,i,44.7µM*,-12.7%[88.5 µM],3.53µM*,3.96µM*,-2.8%[86.2 µM],3.96µM*,
CC1(CCCCc2ccccc2)COc2ccc(C(=O)NC3CC3)cc2N1 (centres undefined),?,20µM*,i,?,-12.1%[88.5 µM],35.3µM*,28µM*,-1.3%[86.2 µM],17.7µM*,
N[C@H]1c2ccccc2C[C@@H]1NC(=O)COc1ccc(Cl)cc1Cl,?,-11.7%,i,?,?,·,·,·,·,
O=C(CC1CCOC2(CCN(S(=O)(=O)Cc3ccccc3)CC2)C1)N1CCCC1 (centres undefined),-21.5%,-0.4%,i,-19.3%,0.4%,·,·,·,·,
Cc1noc(C)c1CN1CCNc2cc(Nc3cccnc3)ncc2C1,-34.3%[138 µM],-0.9%[70.6 µM],i,?,2.6%[88.5 µM],·,·,·,·,
O=C(NC1CCN(c2nccc(Nc3ccccc3Cl)n2)CC1)c1cccc(Cl)c1,?,·,·,?,i,·,·,·,·,
CC(C)(C)OC(=O)N1CC(Nc2cccc(Oc3ccccc3)c2)C1,?,·,·,?,-3.1%,·,·,·,·,
CCC(=O)N1Cc2ccccc2CC2(CCCCN2C)C1 (centres undefined),?,·,·,-27.8%[172 µM],i,·,·,·,·,
